Experimental data taken from PubChem BioAssay AID743356 (Broad Institute, 2014).
Values without a mark were called inactive.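 The calls were made as follows: active = compounds that cut cell viability with a fitted half-maximal dose no more than twice the top valid dose; inconclusive = flat curve inhibiting 30 to 70%, or a poor fit; inactive = the rest, including any rise in viability.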

Assay: viability loss in A549 lung cells – cell-based, luminescence, dry powder, set 10, cytotoxicity control, dose response (AID 743356)
Conditions: CellTiter-Glo ATP luminescence, 72 h; at 26 µM unless noted
With `CN1c2ccc(-c3ccc(F)cc3)cc2[C@H]2[C@H](CCN2C(=O)Cc2cccnc2)[C@H]1CO` the max inhibition of viability %, hits give high values was 13.9% [at 0.0007 µM]. For `CN1c2ccc(-c3ccc(F)cc3)cc2[C@H]2[C@H](CCN2C(=O)Nc2cc(F)ccc2F)[C@H]1CO`, the max inhibition of viability %, hits give high values was -3.91% [at 23.5 µM]. For `COc1ccc(NC(=O)N2CC[C@@H]3[C@@H](CO)N(C)c4ccc(-c5ccc(F)cc5)cc4[C@@H]32)cc1`, the max inhibition of viability %, hits give high values was -9.64%. For `COc1ccccc1C(=O)N1CCN(c2ccc(C(C)=O)cc2)CC1`, the max inhibition of viability %, hits give high values was 13.9% [at 0.012 µM]. In the case of `CCCCCCCC(=O)N1CC[C@@H]2[C@@H](CO)N(C)c3ccc(-c4cccc(F)c4)cc3[C@@H]21`, the max inhibition of viability %, hits give high values is reported as 20.6% [at 0.006 µM]. `COC(=O)c1ccc(N2CCN(C(=O)c3ccc4c(c3)OCO4)CC2)cc1` gave a max inhibition of viability %, hits give high values of 15.6% [at 0.1 µM]. `CC(C)NC(=O)N1CC[C@@H]2[C@@H](CO)N(C)c3ccc(-c4cccc(F)c4)cc3[C@@H]21` gave a max inhibition of viability %, hits give high values of 14.2% [setting not given]. For `CC(=O)c1ccc(NCCNC(=O)c2ccc3c(c2)OCO3)cc1`, the max inhibition of viability %, hits give high values was 9.33% [at 0.0007 µM]. `CNC(=O)c1ccc(N2CCN(C(=O)c3ccc4c(c3)OCO4)CC2)cc1` gave a max inhibition of viability %, hits give high values of -22.9% [at 0.0015 µM]. Compound `CNS(=O)(=O)c1ccc(N2CCN(C(=O)c3ccc4c(c3)OCO4)CC2)cc1` has a max inhibition of viability %, hits give high values of 21.4% [at 0.003 µM]. In the case of `CCCNC(=O)N1CC[C@@H]2[C@@H](CO)N(C)c3ccc(-c4ccc(F)cc4)cc3[C@@H]21`, the max inhibition of viability %, hits give high values is reported as -28.2% [at 0.38 µM]. `COc1ccc(NC(=O)N2CC[C@@H]3[C@@H](CO)N(C)c4ccc(-c5cccc(F)c5)cc4[C@@H]32)cc1` showed a max inhibition of viability %, hits give high values of -13.8% [at 0.0235 µM]. With `CC(=O)c1ccc(N2CCN(C(=O)c3ccccc3Cl)CC2)cc1` the max inhibition of viability %, hits give high values was 15.7% [at 0.195 µM]. `CN1c2ccc(-c3ccc(F)cc3)cc2[C@H]2[C@H](CCN2C(=O)Nc2ccc(F)cc2)[C@H]1CO` gave a max inhibition of viability %, hits give high values of 18.3% [at 0.05 µM]. Compound `CC(=O)c1ccc(N2CCN(C(=O)c3ccccc3F)CC2)cc1` has a max inhibition of viability %, hits give high values of 10.7% [at 0.012 µM]. Work on `CC(=O)c1ccc(N2CC3(CN(C(=O)c4ccc5c(c4)OCO5)C3)C2)cc1` yielded a max inhibition of viability %, hits give high values of -11.2% [setting not given]. `COCC(=O)N1CC[C@@H]2[C@@H](CO)N(C)c3ccc(-c4cccc(F)c4)cc3[C@@H]21` gave a max inhibition of viability %, hits give high values of -10.3%. In the case of `CN1c2ccc(-c3cccc(F)c3)cc2[C@@H]2[C@@H](CCN2C(=O)c2ccc3c(c2)OCO3)[C@H]1CO`, the max inhibition of viability %, hits give high values is reported as -9.13%. In the case of `CN1c2ccc(-c3ccc(F)cc3)cc2[C@H]2[C@H](CCN2C(=O)Cc2ccccn2)[C@H]1CO`, the max inhibition of viability %, hits give high values is reported as -16.3%. `CN1c2ccc(-c3cccc(F)c3)cc2[C@H]2[C@H](CCN2C(=O)Cc2ccccc2)[C@H]1CO` gave a max inhibition of viability %, hits give high values of -6.91% [at 23.5 µM]. `CC(=O)c1ccc(N2CCN(C(=O)c3ccc4c(c3)OCO4)CC2)cc1` gave a max inhibition of viability %, hits give high values of 20.5% [at 0.8 µM]. Compound `CC(=O)c1ccc(N2CCN(C(=O)c3ccc4c(c3)OCO4)[C@H](C)C2)cc1` has a max inhibition of viability %, hits give high values of 9.13% [at 12 µM]. For `CN1c2ccc(-c3cccc(F)c3)cc2[C@H]2[C@H](CCN2C(=O)Cc2cccnc2)[C@H]1CO`, the max inhibition of viability %, hits give high values was -2.44%. `CN(C)C(=O)c1ccc(N2CCN(C(=O)c3ccc4c(c3)OCO4)CC2)cc1` gave a max inhibition of viability %, hits give high values of 10.1% [at 0.1 µM]. Work on `CCC(=O)N1CC[C@@H]2[C@@H](CO)N(C)c3ccc(-c4ccc(F)cc4)cc3[C@@H]21` yielded a max inhibition of viability %, hits give high values of -5.87% [at 0.09 µM].
